Results from PubChem BioAssay.
The source made the active and inactive calls.

What was measured:
[1] = small molecules captured by biotinylated probe aFSTL3 – biochemical, small-molecule microarray, fluorescence 635/667, stem cell growth factor project, primary screen (AID 1064); settings: higher = more signal;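 note: measures binding of the biotinylated anti-FSTL3 antibody to printed compounds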
[2] = binders from COS7 lysate, DM2A8 probe, primary screen, torsin A project, cell lysate, small-molecule microarray, fluorescence 635/667 (AID 1065); settings: higher = more signal, COS7 lysate expressing mutant human TOR1A
[3] = small molecules captured by biotinylated probe aFGF2 – biochemical, small-molecule microarray, fluorescence 635/667, stem cell growth factor project, primary screen (AID 1067); settings: higher = more signal;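 note: measures binding of biotinylated aFGF2 protein to printed compounds on slides; z-score merges feature fluorescence and signal-to-noise across triplicate slides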
[4] = small molecules captured by biotinylated probe aFGF10 – biochemical, small-molecule microarray, fluorescence 635/667, stem cell growth factor project, primary screen (AID 1071); settings: higher = more signal;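 note: score merges 667 nm spot intensity and signal to noise from triplicate slides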
[5] = target: Neurogenic locus notch homolog protein 2 (Homo sapiens) (UniProt Q04721); experiment: small molecules binding Notch2 protein – biochemical, small-molecule microarray, 635 nm fluorescence, stem cell growth factors, primary screen (AID 1073); settings: higher = more signal
Sequence of Neurogenic locus notch homolog protein 2 (Homo sapiens) (Q04721 whole entry, looked up, canonical isoform): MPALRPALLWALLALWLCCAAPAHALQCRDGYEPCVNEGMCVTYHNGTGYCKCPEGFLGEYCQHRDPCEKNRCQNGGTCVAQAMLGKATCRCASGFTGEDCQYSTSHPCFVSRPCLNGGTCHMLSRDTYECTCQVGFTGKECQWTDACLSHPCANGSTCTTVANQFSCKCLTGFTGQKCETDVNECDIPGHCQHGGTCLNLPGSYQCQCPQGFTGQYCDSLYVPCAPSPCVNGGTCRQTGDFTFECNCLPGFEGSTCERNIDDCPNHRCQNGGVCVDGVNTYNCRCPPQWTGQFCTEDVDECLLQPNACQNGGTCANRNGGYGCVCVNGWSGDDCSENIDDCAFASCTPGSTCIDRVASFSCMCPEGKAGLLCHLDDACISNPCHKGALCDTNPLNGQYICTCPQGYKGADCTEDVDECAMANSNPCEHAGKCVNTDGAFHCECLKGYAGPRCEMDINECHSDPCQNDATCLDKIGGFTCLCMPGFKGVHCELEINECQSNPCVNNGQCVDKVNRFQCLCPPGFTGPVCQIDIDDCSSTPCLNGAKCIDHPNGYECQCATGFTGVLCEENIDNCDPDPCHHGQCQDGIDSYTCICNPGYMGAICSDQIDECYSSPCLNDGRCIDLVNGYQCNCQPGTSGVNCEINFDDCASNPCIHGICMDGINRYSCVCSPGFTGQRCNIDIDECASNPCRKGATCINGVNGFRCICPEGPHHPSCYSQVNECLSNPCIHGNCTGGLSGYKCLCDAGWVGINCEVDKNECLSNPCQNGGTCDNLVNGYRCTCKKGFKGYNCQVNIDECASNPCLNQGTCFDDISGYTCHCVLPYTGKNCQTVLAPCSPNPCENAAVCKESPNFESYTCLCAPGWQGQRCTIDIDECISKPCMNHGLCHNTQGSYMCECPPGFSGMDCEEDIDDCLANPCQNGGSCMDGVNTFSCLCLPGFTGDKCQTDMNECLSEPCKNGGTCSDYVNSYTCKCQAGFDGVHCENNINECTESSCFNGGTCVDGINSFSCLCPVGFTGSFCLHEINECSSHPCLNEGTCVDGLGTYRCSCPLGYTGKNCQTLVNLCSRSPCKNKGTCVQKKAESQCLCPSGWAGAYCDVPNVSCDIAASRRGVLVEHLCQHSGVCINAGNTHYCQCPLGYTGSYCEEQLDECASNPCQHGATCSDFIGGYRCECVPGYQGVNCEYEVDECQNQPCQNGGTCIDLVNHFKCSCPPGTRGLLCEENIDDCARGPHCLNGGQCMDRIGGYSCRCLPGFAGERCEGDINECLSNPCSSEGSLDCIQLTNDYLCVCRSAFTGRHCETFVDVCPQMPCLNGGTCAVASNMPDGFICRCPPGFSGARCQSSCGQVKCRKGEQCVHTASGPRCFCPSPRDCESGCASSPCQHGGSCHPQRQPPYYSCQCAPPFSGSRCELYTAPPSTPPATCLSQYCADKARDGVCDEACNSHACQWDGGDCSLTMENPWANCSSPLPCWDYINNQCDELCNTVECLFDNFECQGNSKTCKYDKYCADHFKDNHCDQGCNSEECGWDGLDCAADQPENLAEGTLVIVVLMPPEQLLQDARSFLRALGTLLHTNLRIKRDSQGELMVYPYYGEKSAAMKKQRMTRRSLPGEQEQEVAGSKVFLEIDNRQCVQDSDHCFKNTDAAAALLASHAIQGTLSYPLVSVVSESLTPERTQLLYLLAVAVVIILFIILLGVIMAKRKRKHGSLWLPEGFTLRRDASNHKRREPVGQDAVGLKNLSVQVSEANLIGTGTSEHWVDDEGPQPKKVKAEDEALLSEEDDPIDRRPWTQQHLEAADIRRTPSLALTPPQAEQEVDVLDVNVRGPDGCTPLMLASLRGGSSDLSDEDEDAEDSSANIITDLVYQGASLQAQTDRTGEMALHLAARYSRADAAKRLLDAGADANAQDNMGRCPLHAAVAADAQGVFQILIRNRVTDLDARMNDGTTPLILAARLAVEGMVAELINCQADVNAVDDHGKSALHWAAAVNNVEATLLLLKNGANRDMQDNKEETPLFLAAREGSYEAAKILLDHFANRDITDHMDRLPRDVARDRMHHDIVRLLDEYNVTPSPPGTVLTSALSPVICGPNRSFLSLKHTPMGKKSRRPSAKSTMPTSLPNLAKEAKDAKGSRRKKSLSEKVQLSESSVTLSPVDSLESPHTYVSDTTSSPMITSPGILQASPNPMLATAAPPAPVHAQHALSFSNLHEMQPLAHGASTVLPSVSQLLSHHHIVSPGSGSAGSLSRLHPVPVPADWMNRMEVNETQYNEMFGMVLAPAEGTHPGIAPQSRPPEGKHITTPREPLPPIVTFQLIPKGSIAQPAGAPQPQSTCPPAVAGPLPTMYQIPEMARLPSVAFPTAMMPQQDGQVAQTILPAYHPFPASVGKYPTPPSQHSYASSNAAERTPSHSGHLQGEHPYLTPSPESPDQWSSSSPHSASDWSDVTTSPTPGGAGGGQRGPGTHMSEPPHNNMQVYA

[6] = target: Pro-neuregulin-1, membrane-bound isoform (Homo sapiens) (UniProt Q02297); experiment: small molecules binding neuregulin-1 protein – biochemical, small-molecule microarray, fluorescence 635/667, psychiatric disease protein project, primary screen (AID 1075); settings: NRG1 binding, 635 nm fluorescence, higher = more signal;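 note: score combines 667 nm spot fluorescence with signal to noise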
Sequence of Pro-neuregulin-1, membrane-bound isoform (Homo sapiens) (Q02297 whole entry, looked up, the tested form may be a part, canonical isoform): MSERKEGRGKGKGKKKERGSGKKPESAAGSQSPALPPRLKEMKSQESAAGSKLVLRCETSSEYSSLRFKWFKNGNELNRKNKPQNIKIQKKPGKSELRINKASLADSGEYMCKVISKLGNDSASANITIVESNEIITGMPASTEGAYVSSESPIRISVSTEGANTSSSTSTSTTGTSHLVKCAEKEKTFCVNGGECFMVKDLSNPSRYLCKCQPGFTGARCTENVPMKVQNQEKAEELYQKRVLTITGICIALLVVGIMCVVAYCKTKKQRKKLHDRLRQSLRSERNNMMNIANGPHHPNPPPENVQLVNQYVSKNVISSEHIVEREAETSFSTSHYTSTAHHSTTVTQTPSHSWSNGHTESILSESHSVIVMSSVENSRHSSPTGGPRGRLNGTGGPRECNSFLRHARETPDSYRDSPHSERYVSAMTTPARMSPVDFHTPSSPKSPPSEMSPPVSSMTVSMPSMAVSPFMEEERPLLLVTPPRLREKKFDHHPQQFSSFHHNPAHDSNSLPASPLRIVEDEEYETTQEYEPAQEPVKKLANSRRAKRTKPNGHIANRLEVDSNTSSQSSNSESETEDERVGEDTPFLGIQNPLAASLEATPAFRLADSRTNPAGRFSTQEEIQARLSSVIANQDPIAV

[7] = system: Neuregulin-1 EGF-like domain; experiment: small molecules binding NRG1 EGF domain – biochemical, small-molecule microarray, 635 nm fluorescence, primary screen (AID 1081); settings: higher = more signal;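 note: binding of the protein to compounds printed on small-molecule microarray slides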
[8] = FRG1 expression reporter modulators in myotubes – cell-based, C2C12 myotubes, firefly/Renilla luciferase, luminescence, FRG1 inhibition for FSHD, primary screen (AID 1084); settings: FRG1 promoter luciferase, higher = more signal, called active from +8 up or from −8 down
[9] = small molecules captured by biotinylated probe aFST – biochemical, small-molecule microarray, fluorescence 635/667, stem cell growth factor project, primary screen (AID 1086); settings: higher = more signal;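 note: score merges 667 nm fluorescence with signal-to-noise of each printed compound spot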
[10] = binders of probe aHhip on microarray, primary screen, stem cell growth factor project, biochemical, small-molecule microarray, fluorescence 635/667 (AID 1087); settings: higher = more signal;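 note: score merges spot fluorescence at 667nm with spot signal to noise ratio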

[N-]=[N+]=NC[C@H](Cc1ccccc1)NC(=O)c1ccccc1
composite z-score [1]: -0.259
composite z-score [2]: 0.2
composite z-score [3]: -0.107
composite z-score [4]: -0.168
composite z-score [5]: -0.0596
composite z-score [6]: -0.0451
composite z-score [7]: -0.123
z-score [8]: 1.43 (inactive)
composite z-score [9]: 0.135
composite z-score [10]: -0.0618

CN1C(=O)C2C(C1=O)C1C=C(CCCO)C2C(C2CC2)N1Cc1cc2c(cc1Br)OCO2 (stereo not given)
composite z-score [1]: 0.454
composite z-score [2]: 0.919
composite z-score [3]: -0.141
composite z-score [4]: 0.271
composite z-score [5]: 0.713
composite z-score [6]: 1.24
composite z-score [7]: 1.29
z-score [8]: -0.999 (inactive)
composite z-score [9]: 0.252
composite z-score [10]: -0.201

O=C1[C@@]23C=C(Br)[C@H](C[C@@H]2COC3)[C@@]12CO2
composite z-score [1]: -0.325
composite z-score [2]: 0.422
composite z-score [3]: -0.112
composite z-score [4]: 0.38
composite z-score [5]: 0.32
composite z-score [6]: 0.0504
composite z-score [7]: 0.0447
z-score [8]: -0.214 (inactive)
composite z-score [9]: 0.159
composite z-score [10]: -0.268

CC1(C)C(=O)C(c2ccccc2)=C2CN3C(=O)N(CCc4ccccc4)C(=O)C3(Cc3ccc(F)cc3)C=C21 (stereo not given)
composite z-score [1]: 0.817
composite z-score [2]: -0.339
composite z-score [3]: 0.248
composite z-score [4]: 0.173
composite z-score [5]: 1.47
composite z-score [6]: 0.536
composite z-score [7]: 0.631
z-score [8]: 0.927 (inactive)
composite z-score [9]: 1.58
composite z-score [10]: 0.0818

COc1ccc(C#Cc2ccc3c(c2)[C@]2(C(=O)N3)[C@H](C(=O)Nc3nc4ccccc4s3)[C@H]3C(=O)O[C@H](c4ccccc4)[C@H](c4ccccc4)N3[C@@H]2c2ccccc2OCCO)cc1
composite z-score [1]: -0.0541
composite z-score [2]: 0.125
composite z-score [3]: -0.024
composite z-score [4]: 0.313
composite z-score [5]: 0.98
composite z-score [6]: 0.907
composite z-score [7]: 0.919
z-score [8]: 0.716 (inactive)
composite z-score [9]: 0.723
composite z-score [10]: 0.176

COCCOC(=O)N1C(=O)[C@@]2(c3cc(C#CC4=CCCCC4)ccc31)[C@H](c1ccc(O)cc1)N1[C@H](c3ccccc3)[C@H](c3ccccc3)OC(=O)[C@H]1[C@@H]2C(=O)NC[C@H](O)c1ccccc1
composite z-score [1]: -0.217
composite z-score [2]: 0.167
composite z-score [3]: 0.0059
composite z-score [4]: 0.824
composite z-score [5]: 1.18
composite z-score [6]: 1.3
composite z-score [7]: 1.2
z-score [8]: 0.675 (inactive)
composite z-score [9]: 0.443
composite z-score [10]: -0.174

CC1CC/C=C\[C@H]2OC34C=CCN(CCN5CCOCC5)C(=O)[C@H]3N(C(C)CO)C(=O)[C@@H]4C2C(=O)O1 (stereo not given in full)
composite z-score [1]: -0.246
composite z-score [2]: -1.61
composite z-score [3]: -0.125
composite z-score [4]: -0.467
composite z-score [5]: -0.939
composite z-score [6]: -1.14
composite z-score [7]: 0.737
z-score [8]: -0.203 (inactive)
composite z-score [9]: -0.311
composite z-score [10]: -0.0672

COc1ccc(C(O)C2C=CC3C(=O)N(c4ccccc4)C(=O)C3N2Nc2ccccc2F)cc1 (stereo not given)
composite z-score [1]: 0.109
composite z-score [2]: 0.67
composite z-score [3]: -0.0747
composite z-score [4]: -0.0293
composite z-score [5]: 1.4
composite z-score [6]: 1.8
composite z-score [7]: 1.18
z-score [8]: 0.425 (inactive)
composite z-score [9]: 0.115
composite z-score [10]: -0.0296

COc1ccc(C#Cc2ccc3c(c2)[C@]2(C(=O)N3)[C@H](C(=O)N3CCCCCCC3)[C@H]3C(=O)O[C@H](c4ccccc4)[C@H](c4ccccc4)N3[C@@H]2c2ccc(O)cc2)cc1
composite z-score [1]: 2.46
composite z-score [2]: 0.578
composite z-score [3]: 0.102
composite z-score [4]: 0.295
composite z-score [5]: 0.97
composite z-score [6]: -0.234
composite z-score [7]: 1.24
z-score [8]: 0.626 (inactive)
composite z-score [9]: 2.24
composite z-score [10]: 0.606

CCOC(=O)C[C@H]1[C@H](OC(=O)c2ccc(-c3ccccc3)cc2)[C@@H](NC(=O)Cc2ccc(OC)cc2)c2cc(OCCCO)ccc2N1C(=O)Cc1ccc(OC)cc1
composite z-score [1]: -0.278
composite z-score [2]: -0.236
composite z-score [3]: -0.101
composite z-score [4]: 0.102
composite z-score [5]: 0.216
composite z-score [6]: 0.243
composite z-score [7]: -0.29
z-score [8]: -0.362 (inactive)
composite z-score [9]: 0.3
composite z-score [10]: -0.154
